For 61 molecules, cytotoxicity results are on record in PubChem BioAssay AID430 (Sanford-Burnham Center for Chemical Genomics, 2006).

The structures appear in SMILES notation. Out of some 63,000 compounds screened, about 1,100 (1.7%) were called active. Cut-off read from the data, not from the text of the source: active = cytotoxicity above about 50%; inactive = the rest. What follows is part of a selection rich in actives, with near analogues and random picks from the rest. Potency and affinity values are given separately.

The assay in a line: cytotoxicity in HPDE-C7 cells, cell-based, fluorescence, HTS (AID 430).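 Note: cells exposed to compound for 48 hours before viability readout; 0% = vehicle and 100% = reference cytotoxic drug.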 Particulars: HPDE-C7 pancreatic duct cells viability, at 10 µM, active compounds read high.
Consider `COc1cc(C(=O)NCCc2ccc(S(N)(=O)=O)cc2)cc(OC)c1OC`, for which the cytotoxicity is 3.4% (inactive).
As to `Cc1c(/C=N/n2cnnc2)c2ccccc2n1CCOc1ccccc1`, the cytotoxicity is 67.6% (active).
As to `Cc1onc(-c2ccccc2)c1C(=O)Nc1cc(C(F)(F)F)ccc1N1CCOCC1`, the cytotoxicity is 69.1% (active).
The value for `CC1(C)CC(=O)c2cnn(-c3nc4ccccc4[nH]3)c2C1` was -0.3% (inactive).
On to `COc1ccc(OC)c(S(=O)(=O)n2nnc3ccccc32)c1`, for which the cytotoxicity was -7% (inactive).
The value for `OC(Cn1ccnc1)c1ccc(Cl)cc1Cl` (stereo unspecified) was -4.5% (inactive).
Under `CCOC(=O)C1C(c2cccc(Cl)c2Cl)NC(=O)NC1(O)C(F)(F)F` (stereo unspecified) stands -1.7% (inactive); under `Cc1cc(=O)oc2c(N)c(O)ccc12`, 3.2% (inactive); under `O=C(CSc1n[nH]c(=O)[nH]c1=O)c1ccccc1`, 5% (inactive).
Under `CCOC(=O)/C=C(\C)Sc1cc(=O)oc2ccccc12` stands 78.4% (active).
Consider `O=C(O)CSc1nnc(-c2ccccc2)o1`, for which the cytotoxicity is 0.1% (inactive).
The value for `Cc1ccc(C(=O)C2=C(O)C(=O)N(c3ncccn3)C2c2cccc(Cl)c2)o1` (stereo unspecified) was 22.7% (inactive).
Under `O=C(Nc1nnc(CC2=CCCCC2)s1)c1cccs1` stands 0.5% (inactive); under `COc1ccc(C2CC(c3ccccc3)Nc3nc(NC(=O)c4cccs4)nn32)cc1` (stereo unspecified), -3.4% (inactive).
For the molecule `COc1ccc(S(=O)(=O)N(CC(=O)NCCCN(C)C)c2ccc(C)cc2)cc1OC`, the cytotoxicity was 1% (inactive).
Under `O=c1[nH]nc(Sc2ncnc3sccc23)n1CCc1ccccc1` stands 51.5% (active); under `Cc1ccc(-c2cc(-c3ccc(F)cc3)nc(N)c2C#N)o1`, 20.1% (inactive).
The value for `CN(C)c1ccc(-c2nn3c(-c4ccc(Cl)cc4)nnc3s2)cc1` was -15.9% (inactive); that for `Nc1nc(Cl)nc2c1ncn2[C@@H]1O[C@H](CO)[C@@H](O)[C@H]1O` was 8.6% (inactive).
Regarding `C=CCn1c(SCn2nnc3ccccc3c2=O)nnc1-c1ccc(F)cc1`, the cytotoxicity is -0.2% (inactive).
`CC(=O)N(Cc1cc2ccc(C)c(C)c2n2nnnc12)C1CCCC1`: the cytotoxicity was -3.5% (inactive).
With `COc1ccc(CN2CCN(C(=O)c3cc(OC)c(OC)c(OC)c3)CC2)cc1OC`, the cytotoxicity is -11.1% (inactive).
Turning to `CS(=O)(=O)N1CCc2cc(S(=O)(=O)Nc3ccc4oc5c(c4c3)CCCC5)ccc21`, the cytotoxicity was 80% (active).
Consider `O=C(Nc1ccc(Oc2ccc(NC(=O)c3ccco3)c(NC(=O)c3ccco3)c2)cc1)c1ccco1`, for which the cytotoxicity is 25% (inactive).
With `COc1ccc(C(O)C(CN2CCOCC2)c2ccccc2)cc1F` (stereo unspecified), the cytotoxicity was -2.2% (inactive).
For the molecule `O=c1[nH]c(NCCO)nc2c1C1(CCCCC1)Cc1ccccc1-2`, the cytotoxicity was 13.1% (inactive).
Regarding `Cc1nc(C)c(C(=O)C2=C(O)C(=O)N(CCN3CCOCC3)C2c2cccnc2)s1` (stereo unspecified), the cytotoxicity is -12.6% (inactive).
Under `CCOC(=O)c1ccc(NC(=O)c2cccc(S(=O)(=O)N3CCOCC3)c2)cc1` stands 20.1% (inactive); under `O=C(O)c1ccc(COc2ccc(CO)cc2Cl)cc1`, -12.9% (inactive); under `COc1cccc(CNC(=O)Cn2cccc2)c1`, -4.3% (inactive).
The value for `CCN1CCN(c2ncc(C(=O)Nc3c(F)cc(F)cc3Br)c3ccccc23)CC1` was 18.4% (inactive).
Regarding `COc1cccc(C2=NOC(C(=O)N3CCN(C(=O)c4ccco4)CC3)C2)c1` (stereo unspecified), the cytotoxicity is -8.5% (inactive).
The value for `CCCc1cc(-c2[nH]ncc2-c2ccc(C(=O)OCC)o2)c(O)cc1O` was 4.4% (inactive); that for `CC(=O)N1CC=C2C(C#N)=C(N)C(C#N)(C#N)[C@H](c3ccoc3)[C@H]2C1` was 9.7% (inactive).
`CC(C)Cn1c(=O)c(C(=O)Nc2ccncc2)c(O)c2ccccc21`: the cytotoxicity was 53.2% (active).
The value for `CN(c1nc(-c2ccccc2)cs1)C1CCS(=O)(=O)C1` (stereo unspecified) was 4.5% (inactive); that for `Clc1ccccc1CNc1ncnc2nc[nH]c12` was 3.9% (inactive).
Regarding `CC(C)(C)c1ccccc1OCCCCCNCCO`, the cytotoxicity is 9.8% (inactive).
Under `CC(=O)N1C(=O)C2(Nc3ccccc3N2)c2ccccc21` stands -0.7% (inactive); under `COc1cccc(N2CCN(C(=O)CCn3c(=S)[nH]c4cc5c(cc4c3=O)OCO5)CC2)c1`, -14.3% (inactive).
For `COc1ccc(C(=O)Oc2c(CN3CCOCC3)cc(Cl)c3cccnc23)cc1OC`, the cytotoxicity is 7.4% (inactive).
Take `Clc1ccccc1-c1nnc2sc(-c3ccco3)nn12`: the cytotoxicity is -6.1% (inactive).
The value for `O=C1c2ccccc2C(=O)N1CCCc1nc(-c2cccnc2)no1` was 6.9% (inactive); that for `Cc1ccc2c(c1)NC(=O)C(CC(=O)N(C)Cc1ccccc1)O2` (stereo unspecified) was 1.5% (inactive); that for `CCCOc1ccc(S(=O)(=O)NCCN2CCOCC2)c2ccccc12` was -13.1% (inactive).
Consider `COc1ccc(-c2nc(N)ncc2Oc2ccccc2Br)c(O)c1`, for which the cytotoxicity is -2.2% (inactive).
Under `N#Cc1c(NC(=O)CCN2C(=O)c3ccccc3C2=O)oc(-c2ccccc2)c1-c1ccccc1` stands 18.8% (inactive); under `Cc1nn(-c2ccc(F)cc2F)c2c1-c1nc(N3CCCC3)ncc1CC2`, 3.8% (inactive); under `O=S(=O)(c1ccccc1)C1(S(=O)(=O)c2ccccc2)CCCC1`, -3.4% (inactive).
The value for `O=c1cc(-c2ccccc2)[nH]n1-c1nc2ccccc2s1` was 61.9% (active); that for `CCn1c2ccccc2c2cc(C3C(C#N)=C(C)NC(C)=C3C#N)ccc21` was -2.6% (inactive); that for `NC(=O)CSc1nnc2sc3ccccc3n12` was 3.6% (inactive).
Under `CN1C(=O)C2(c3ccccc31)N(C)CC(c1ccccn1)C21SC(=S)N(Cc2ccco2)C1=O` (stereo unspecified) stands -9.5% (inactive).
In the case of `COc1ccc(OC)c(NC(=O)c2cc(-c3ccc(C)cc3O)n[nH]2)c1`, the cytotoxicity is -13.3% (inactive).
Regarding `CCC(CC)C(=O)Nc1cccc(C(=O)NCc2ccco2)c1`, the cytotoxicity is -24.1% (inactive).
The value for `CC(C)=CC(=O)Nc1ccccc1Br` was -7.7% (inactive); that for `C=CCn1c(NC(=O)c2ccccc2)c(C#N)c2nc3ccccc3nc21` was 45.1% (inactive).
Take `COc1cccc(C2=CC(c3cc(OC)ccc3OC)n3nnnc3N2)c1` (stereo unspecified): the cytotoxicity is 70.3% (active).
The value for `COc1cccc(-c2cc(C(=O)Nc3c(C)nn(Cc4ccccc4C)c3C)no2)c1` was -3.2% (inactive).
Consider `COc1ccc(-c2noc(CCC(=O)N3CCN(Cc4ccccc4)CC3)n2)cc1`, for which the cytotoxicity was -6.2% (inactive).
Under `O=C(NC1CCCc2ccccc21)C1CCN(S(=O)(=O)c2cccc3nonc23)CC1` (stereo unspecified) stands -29.1% (inactive).
